In the library only some 2.9% were active in any assay of this set; here they are far more common.
EBNA-1 inhibitor – EBNA-1 DNA-binding inhibitors, primary screen, biochemical, fluorescence polarization; inhibition, % at 14.8 µM; 300,000 tested, 0.34% active; in the data active means inhibition above about 28%
ZTA DNA inh – counter-screen for EBNA-1 inhibitors: inhibitors of Epstein-Barr virus ZTA. P03206. ZTA-DNA binding, fluorescence polarization. inhibition, % at 11 µM. 320,000 tested, 0.15% active. AID 2234; in the data active means inhibition above about 33%
Target sequence (P03206 whole entry, looked up): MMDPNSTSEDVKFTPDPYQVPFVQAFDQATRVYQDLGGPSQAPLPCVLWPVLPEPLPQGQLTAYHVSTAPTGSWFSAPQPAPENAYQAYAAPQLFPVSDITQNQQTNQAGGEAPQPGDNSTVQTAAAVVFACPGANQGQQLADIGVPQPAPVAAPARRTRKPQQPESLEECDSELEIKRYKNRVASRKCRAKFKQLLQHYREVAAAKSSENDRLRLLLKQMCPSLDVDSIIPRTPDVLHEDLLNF
PAFAH1B3 FP inh – PAFAH1B3 enzyme inhibitors, primary screen, biochemical, fluorescence polarization, human | Platelet-activating factor acetylhydrolase IB subunit alpha1 (Homo sapiens), Q15102 | AID 492972, 2010 | 340,000 tested, 0.28% active | recombinant PAFAH1B3, FP-rhodamine probe | inhibition, % at 3.39 µM;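 active means inhibition above the screen-wide average of all tested compounds plus 3 SD, cut at about 25% in these data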;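 further: 0% = enzyme with DMSO only and 100% = wells lacking PAFAH1B3 protein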
PAFAH2 inh – PAFAH2 enzyme inhibitors, primary screen, biochemical, fluorescence polarization, human; recombinant PAFAH2, FP-rhodamine activity probe; inhibition, % at 3.39 µM; 340,000 tested, 0.99% active; AID 492956, 2010;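 active means inhibition above the mean over all tested compounds plus 3 SD, cut at about 30% in these data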;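 further: inhibitors block probe labeling of enzyme so polarization drops; 0% = enzyme with DMSO and 100% = wells lacking PAFAH2 protein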
PAFAH1B2 FP inh – PAFAH1B2 enzyme inhibitors, primary screen, biochemical, fluorescence polarization, human | 340,000 tested, 1.2% active | inhibition, % at 3.39 µM | Platelet-activating factor acetylhydrolase IB subunit alpha2 (Homo sapiens), P68402 | recombinant PAFAH1B2, FP-rhodamine activity probe;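 active means inhibition above the mean of all tested compounds plus 3 SD, cut at about 24% in these data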;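 further: 0% = enzyme with DMSO and 100% = wells lacking PAFAH1B2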
rCAG binder – binders of r(CAG) RNA repeats, primary screen, biochemical, fluorescence | r(CAG) RNA repeat, TO-PRO-1 dye displacement fluorescence | inhibition, % at 3 µM | 370,000 tested, 1.3% active | AID 651821, 2012;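 active means inhibition above the plate cutoff, the mean of all test compounds on that plate plus 3 SD, cut at about 35% in these data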;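 further: 0% = DMSO alone and 100% = 100 µM mitoxantrone as full dye displacement; higher means more dye released from RNA so lower well fluorescence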
* marks the source's active call; other numbers are inactive results; / = no result shown; + = active, no number.

SMILES	EBNA-1 inhibitor	ZTA DNA inh	PAFAH1B3 FP inh	PAFAH2 inh	PAFAH1B2 FP inh	rCAG binder
O=C(c1cccc(NS(=O)(=O)c2ccc(Br)cc2)c1)N1CCN(c2ccccc2O)CC1	/	/	-1	-10	25*	10
NS(=O)(=O)c1ccc(C(=O)Nc2ccc(-c3nc4cccnc4s3)cc2)cc1	26	9	-40	-36	-23	1
CC1CN(S(=O)(=O)c2cccc(C(=O)OCC(=O)Nc3ccc4c(c3)OCO4)c2)CC(C)O1 (stereo unspecified)	7	-3	1	67*	0	2
COCc1cc(=O)n2[nH]c(SC)nc2n1	14	-10	3	8	6	-1
COc1cccc(/C=N/N2CCN(c3ccc(Cl)cc3)CC2)c1OC	10	11	5	0	33*	11
COc1ccc(CNCC#Cc2ccc(C)cc2)c(OC)c1	/	/	/	/	/	1
COc1ccccc1NC(=O)OCCCN1CCC2(CCC(C)CC2)C1=O (stereo unspecified)	/	/	/	/	/	0
CC(=O)Nc1ccc(S(=O)(=O)Nc2nc3ccccc3nc2N2CCCCCC2)cc1	-3	-3	4	9	4	24
CC(Cc1n[nH]c(=S)o1)c1ccccc1 (stereo unspecified)	8	8	2	13	26*	1
CCn1c(=O)c(CCC(=O)NCC2CCCO2)c(C)c2c(C)nn(-c3ccc(C)cc3)c21 (stereo unspecified)	-7	-27	-5	4	6	2
CCC(C)N1C(=O)/C(=C/c2c(NCCCOC(C)C)nc3c(C)cccn3c2=O)SC1=S (stereo unspecified)	-1	-13	38*	52*	34*	-4
Cc1cc(C)c(S(=O)(=O)/N=C2/C=C(SCC(=O)O)C(=O)c3ccccc32)cc1C	/	/	37*	30*	22	/
O=C(NC1CC2CCCC(C1)N2Cc1ccccc1)c1ccc([N+](=O)[O-])cc1 (stereo unspecified)	/	/	10	6	4	1
CCCCCNC(=O)C(c1ccccc1F)n1c(=O)c(-c2ccco2)nc2ccccc21 (stereo unspecified)	/	/	/	/	/	40*
O=C1Nc2ccccc2C1=Nc1ccc(S(=O)(=O)Nc2nccs2)cc1	9	14	8	14	6	48*
Cc1cc2nc(-c3cccc(Cl)c3)c(Cc3cccc(Cl)c3)n2c(C)c1Br	/	/	/	/	/	35*
Cc1ccc(NC(=O)CCNC(=O)c2ccco2)cc1	12	-17	1	0	3	-2
CCC(=O)NNc1nc2c(C)cc(C)cc2s1	3	-17	4	-2	0	0
N#Cc1cccc(C(=O)C(=O)N2CCN(C(=O)OCc3ccccc3)CC2)c1	/	/	/	/	/	1
CN1C(=O)c2cc(NC(=O)c3ccccc3)ccc2OC[C@H]2O[C@@H](CC(=O)NCC3CC3)CC[C@@H]21	/	/	/	/	/	3
O=C(Nc1ccc2oc(-c3ccncc3)nc2c1)c1ccccc1F	0	-2	-1	-10	3	-5
C[C@@H]1CC2=C(C(=O)OC(C)(C)O2)[C@H](c2ccc(Cl)cc2)O1	/	/	/	/	/	2
COc1cccc(CN(C)C(=O)c2ccc(COc3ccc(Cl)cc3)cc2)c1OC	-3	-9	-3	-7	25*	-2
Cc1[nH]n(-c2ccccc2)c(=O)c1/C=N/c1nn[nH]n1	-7	-1	/	/	/	3
Cc1ccc(-c2cc(-c3nnc(SCc4cccc5ccccc45)n3N)[nH]n2)cc1	/	/	/	/	/	15
CC(=O)c1cc(-c2ccc(Oc3ccccc3)cc2)c(=O)n2c1CCC2	/	/	/	/	/	4
CC1CCN(S(=O)(=O)c2ccc(NC(=O)Cc3cccs3)cc2)CC1	-11	-3	-1	2	31*	24
COc1ccc(C(=O)CSc2nnc(-c3ccccn3)n2-c2ccccc2)cc1	/	/	/	/	/	3
O=C(OCC(=O)N1CCCCC1)c1cccs1	/	/	6	10	4	0
